# Values joined by “and” are separate entries in the source; they are usually repeats but may differ in a detail not shown here. Equal values may be shown once. Inconclusive results are not listed. A number with no mark means an inactive call. Active and inactive are the calls of the source. Calls come from the whole dose curve; as a rule, active = well fitted inhibition curve with a large enough effect; inconclusive = small, poorly fitted or top-dose-only effect; inactive = flat fitted curve, though single readings scatter.
# Columns and labels:
# PC49 = experiment: qHTS profiling for inhibitors of Plasmodium falciparum proliferation (AID 504749); conditions: P. falciparum in erythrocytes, SYBR Green DNA, 72 h; series mostly up to 28.7 µM
# Procedure, shortened: (§1)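 Parasite proliferation within erythrocytes, 72 h exposure. Endpoint: SYBR Green I fluorescence after overnight lysis at room temperature. Controls: 0.29 uM artemisinin, DMSO.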
# SC27B = experiment: as above; conditions: P. falciparum in erythrocytes, SYBR Green DNA, 72 h; series mostly up to 28.7 µM
# Procedure, shortened: as §1
# TAB109 = experiment: as above; conditions: P. falciparum in erythrocytes, SYBR Green DNA, 72 h; series mostly up to 28.7 µM
# Procedure, shortened: as §1
# TAB113 = experiment: as above; conditions: P. falciparum in erythrocytes, SYBR Green DNA, 72 h; series mostly up to 28.7 µM
# Procedure, shortened: as §1
# TAB165 = experiment: as above; conditions: P. falciparum in erythrocytes, SYBR Green DNA, 72 h; series mostly up to 28.7 µM
# Procedure, shortened: as §1
# W2 = experiment: as above; conditions: P. falciparum in erythrocytes, SYBR Green DNA, 72 h; series mostly up to 28.7 µM
# Procedure, shortened: as §1
# HEK293 = experiment: Cytotoxic Profiling of Annotated Libraries Using Quantitative High-Throughput Screening (AID 1296008); conditions: Five cell lines viability, CellTiter-Glo ATP luminescence, 48-72 h; max response: hits give low values; for max response: % is set by controls: 0 for no effect and ±100 for the full control effect
# Procedure, shortened: (§2)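 Compounds were pin-transferred onto cells and incubated 48 or 72 hr at 37 degree Celsius, 95% humidity. CellTiter-Glo was added, plates sat 10 min at room temperature, then ATP-coupled luminescence was imaged as the viability read-out.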
# HaCat = experiment: as above; conditions: Five cell lines viability, CellTiter-Glo ATP luminescence, 48-72 h; max response: hits give low values
# Procedure, shortened: as §2
# KB-3-1 = experiment: as above; conditions: Five cell lines viability, CellTiter-Glo ATP luminescence, 48-72 h; max response: hits give low values
# Procedure, shortened: as §2
# Note: nearly all actives have a fitted effect of over 60% in size.
# Potency is the fitted concentration of half-maximal effect.
compound,measurement,setting,value
CCCCCCCCCCCCCCCC[N+](C)(C)Cc1ccccc1,Potency,PC49,10 µM (active)
same,Potency,SC27B,1 µM (active)
same,Potency,TAB109,3.98 µM (active)
same,Potency,TAB113,14.1 µM (active)
same,Potency,TAB165,12.6 µM (active)
same,Potency,W2,4.26 µM (active)
same,Potency,HEK293,5.31 µM (active)
O=[N+]([O-])c1ccc(O)c2ncccc12,Potency,PC49,inactive
same,Potency,TAB165,14.1 µM (active)
same,Potency,W2,10.7 µM (active)
same,Potency,HEK293,8.41 µM (active)
Nc1ncnc2nc[nH]c12,Potency,PC49,inactive
same,Potency,SC27B,inactive
same,Potency,TAB109,inactive
same,Potency,TAB113,inactive
same,Potency,TAB165,inactive
same,Potency,W2,inactive
COc1ccc(-n2nc(CCC(=O)N(C)O)cc2-c2ccc(Cl)cc2)cc1,outcome,HaCat,inactive
COc1ccc(OC(=O)N(CC(=O)O)Cc2ccc(OCCc3nc(-c4ccccc4)oc3C)cc2)cc1,max response,HaCat,-6.17%
Nc1nc2ccccc2n1Cc1ccc(F)cc1,outcome,HaCat,inactive
NCC(=O)O,max response,HaCat,-52.5%
C[C@H](N)C(=O)N[C@@H](C)C(=O)NC1[C@H]2CN(c3nc4c(cc3F)c(=O)c(C(=O)O)cn4-c3ccc(F)cc3F)C[C@@H]12 (stereo partly drawn),max response,HaCat,0.555%
CN1CCC(Nc2ncc3ncnc(Nc4ccc(F)c(Cl)c4)c3n2)CC1,Potency,TAB109,11.2 µM (active)
same,Potency,TAB165,11.2 µM (active)
same,Potency,W2,5.36 µM (active)
same,Potency,HaCat,0.237 µM (active)
same,max response,KB-3-1,-0.0832%
N#C/C(=C1/SC[C@@H](c2ccc(Cl)cc2Cl)S1)n1ccnc1,max response,HaCat,-0.746%
COc1cccc2c1[C@@H]1CN(CCCCn3c(=O)[nH]c4c(sc5ncc(-c6ccccc6)nc54)c3=O)C[C@@H]1CO2,max response,KB-3-1,2.96%
CCOC(=O)N1CCC(n2c(=O)[nH]c3cc(Cl)ccc32)CC1,max response,HaCat,-12.1%
Cc1cccc(N(C)C(=S)Oc2ccc3c(c2)CCC3)c1,max response,HaCat,-7.13%
same,max response,KB-3-1,-1.52%
O=C(Nc1ccc(Cl)cc1)Nc1ccc(Cl)c(Cl)c1,Potency,PC49,2.24 µM (active)
same,Potency,SC27B,2.24 µM (active)
same,Potency,TAB109,3.55 µM (active)
same,Potency,TAB113,2.24 µM (active)
same,Potency,TAB165,1.78 µM (active)
same,Potency,W2,3.01 µM (active)
same,Potency,HEK293,7.5 µM (active)
CN1CCCN(C(c2ccccc2)c2ccc(Cl)cc2)CC1 (stereo not drawn),Potency,PC49,5.01 µM (active)
same,Potency,TAB165,7.94 µM (active)
same,Potency,W2,1.2 µM (active)
O=C(CCC1CCN(Cc2ccccc2)CC1)c1ccc2c(c1)NCCCC2,max response,HaCat,2.9%
same,max response,KB-3-1,-12.9%
O=S(=O)(O)c1ccc2nc(-c3ccccc3)[nH]c2c1,Potency,PC49,inactive
same,Potency,SC27B,inactive
same,Potency,TAB109,inactive
same,Potency,TAB113,inactive
same,Potency,TAB165,inactive
same,Potency,W2,inactive
same,max response,HaCat,-12.3%
C[N+](C)(C)CCO,max response,KB-3-1,-9.9% and -0.543%
CC(C)(C)c1ccc(O)c(O)c1,Potency,HEK293,12.2 µM (active)
same,max response,KB-3-1,-6.07%
O=C1OC2(c3ccccc31)c1cc(I)c(O)c(I)c1Oc1c2cc(I)c(O)c1I,outcome,HaCat,inactive
Cc1cc(C(C)(C)C)c(O)c(C(C)(C)C)c1,max response,HEK293,-3.94%
same,max response,KB-3-1,-9.85%
COc1c(C)c2c(c(O)c1C/C=C(\C)CCC(=O)OCCN1CCOCC1)C(=O)OC2,max response,HaCat,-40.9%
COC(=O)c1cc(Cl)ccc1NS(=O)(=O)C(F)(F)F,max response,HaCat,-18%
CC(NCCC(c1ccccc1)c1ccccc1)c1ccccc1 (stereo not drawn),Potency,PC49,5.01 µM (active)
same,Potency,SC27B,11.2 µM (active)
same,Potency,TAB109,12.6 µM (active)
same,Potency,TAB165,11.2 µM (active)
same,Potency,W2,4.26 µM (active)
same,max response,KB-3-1,-10.5%
O=C(OCC(O)CO)c1ccccc1Nc1ccnc2c(C(F)(F)F)cccc12 (stereo not drawn),max response,HaCat,-6.27%
CCC[C@H](N[C@@H](C)C(=O)N1[C@H](C(=O)O)C[C@@H]2CCCC[C@@H]21)C(=O)OCC,max response,HaCat,1.07%
Clc1ccc2c(c1)N=C(N1CCNCC1)c1ccccc1N2,max response,HaCat,2.45%
CC(CC1c2ccccc2CCc2ccccc21)CN(C)C (stereo not drawn),max response,HaCat,1.42%
CN1CCC(N(Cc2cccs2)c2ccccc2)CC1,max response,HaCat,-4.44%
CCCC(=O)O[C@]1(C(=O)CC)CC[C@H]2[C@@H]3CCC4=CC(=O)CC[C@]4(C)[C@H]3[C@@H](O)C[C@@]21C,max response,HaCat,-13.1%
OC1(c2ccc(Cl)c(C(F)(F)F)c2)CCN(CCCC(c2ccc(F)cc2)c2ccc(F)cc2)CC1,Potency,HEK293,8.41 µM (active)
same,Potency,KB-3-1,23.1 µM (active)
